Read-outs that look alike come from different tables or passages of the source.

Common to all, as to parameters: species or system human, MV4-11 + K-562 + COLO205 + SK-N-BE2 + OVCAR-8
One assay concerns BUB1. To be noted: read-out: apparent Kd; compound concentrations:100 nM and 1000 nM (sheet 'Samples'); n = 1.
The subject of another assay is CDC42BPA. To be noted: read-out: apparent Kd; compound concentrations:100 nM and 1000 nM (sheet 'Samples'); n = 1.
For another assay, the system named is CDC42BPB. To be noted: read-out: apparent Kd; compound concentrations:100 nM and 1000 nM (sheet 'Samples'); n = 1.
For a further assay, the system named is CDC42BPG. To be noted: read-out: apparent Kd; compound concentrations:100 nM and 1000 nM (sheet 'Samples'); n = 1.
A further assay has as its system CDC7. To be noted: read-out: apparent Kd; compound concentrations:100 nM and 1000 nM (sheet 'Samples'); n = 1.
Another assay has as its system LATS1. To be noted: read-out: apparent Kd; compound concentrations:100 nM and 1000 nM (sheet 'Samples'); n = 1.
A further assay has as its system MELK. To be noted: read-out: apparent Kd; compound concentrations:100 nM and 1000 nM (sheet 'Samples'); n = 1.
The subject of the next assay is PIM1. To be noted: read-out: apparent Kd; compound concentrations:100 nM and 1000 nM (sheet 'Samples'); n = 1.
The next assay relates to PKN1. To be noted: read-out: apparent Kd; compound concentrations:100 nM and 1000 nM (sheet 'Samples'); n = 1.
The test system of the next assay is PKN2. To be noted: read-out: apparent Kd; compound concentrations:100 nM and 1000 nM (sheet 'Samples'); n = 1.
For a further assay, the system named is PRKCA. To be noted: read-out: apparent Kd; compound concentrations:100 nM and 1000 nM (sheet 'Samples'); n = 1.
The next assay has as its system PRKCB. To be noted: read-out: apparent Kd; compound concentrations:100 nM and 1000 nM (sheet 'Samples'); n = 1.
The next assay concerns PRKCD. To be noted: read-out: apparent Kd; compound concentrations:100 nM and 1000 nM (sheet 'Samples'); n = 1.
In a further assay the test system is PRKCI. To be noted: read-out: apparent Kd; compound concentrations:100 nM and 1000 nM (sheet 'Samples'); n = 1.
In the next assay the test system is PRKG1. To be noted: read-out: apparent Kd; compound concentrations:100 nM and 1000 nM (sheet 'Samples'); n = 1.
In another assay the test system is PRKX. To be noted: read-out: apparent Kd; compound concentrations:100 nM and 1000 nM (sheet 'Samples'); n = 1.
The subject of the next assay is ROCK2. To be noted: read-out: apparent Kd; compound concentrations:100 nM and 1000 nM (sheet 'Samples'); n = 1.
The subject of a further assay is RPS6KA4. To be noted: read-out: apparent Kd; compound concentrations:100 nM and 1000 nM (sheet 'Samples'); n = 1.
A further assay has as its system RPS6KA5. To be noted: read-out: apparent Kd; compound concentrations:100 nM and 1000 nM (sheet 'Samples'); n = 1.
The test system of the next assay is RPS6KB1. To be noted: read-out: apparent Kd; compound concentrations:100 nM and 1000 nM (sheet 'Samples'); n = 1.
The next assay has as its system AURKB. To be noted: read-out: apparent Kd, compound concentrations: 100 nM and 1000 nM (sheet 'Samples'), n = 1.
In another assay the test system is CAMK2B. To be noted: read-out: apparent Kd; compound concentrations: 100 nM and 1000 nM (sheet 'Samples'), CATDS: 0.10460822503909301; n = 1.
In another assay the test system is EIF2AK1. To be noted: read-out: apparent Kd; compound concentrations: 100 nM and 1000 nM (sheet 'Samples'), CATDS: 6.5022580640831398E-2; n = 1.
Another assay deals with MAP2K5. To be noted: read-out: apparent Kd; compound concentrations: 100 nM and 1000 nM (sheet 'Samples'), CATDS: 0.13171106930199999; n = 1.
The test system of another assay is MAP3K4. To be noted: read-out: apparent Kd; compound concentrations: 100 nM and 1000 nM (sheet 'Samples'), CATDS: 6.3313755179161796E-2; n = 1.
A further assay concerns MAP4K2. To be noted: read-out: apparent Kd; compound concentrations: 100 nM and 1000 nM (sheet 'Samples'), CATDS: 8.0363217180658503E-2; n = 1.
The subject of the next assay is MAP4K3. To be noted: read-out: apparent Kd; compound concentrations: 100 nM and 1000 nM (sheet 'Samples'), CATDS: 7.0061337897802001E-2; n = 1.
The test system of a further assay is NEK2. To be noted: read-out: apparent Kd; compound concentrations: 100 nM and 1000 nM (sheet 'Samples'), CATDS: 7.0707362303254903E-2; n = 1.
The subject of a further assay is PTK6. To be noted: read-out: apparent Kd; compound concentrations: 100 nM and 1000 nM (sheet 'Samples'), CATDS: 9.6831640225396698E-2; n = 1.
The next assay relates to RIPK3. To be noted: read-out: apparent Kd; compound concentrations: 100 nM and 1000 nM (sheet 'Samples'), CATDS: 5.9468743018389697E-2; n = 1.
Another assay deals with STK3. To be noted: read-out: apparent Kd; compound concentrations: 100 nM and 1000 nM (sheet 'Samples'), CATDS: 6.0873779479402902E-2; n = 1.
A further assay deals with STK4. To be noted: read-out: apparent Kd; compound concentrations: 100 nM and 1000 nM (sheet 'Samples'), CATDS: 7.2736683737858396E-2; n = 1.
The subject of a further assay is YES1. To be noted: read-out: apparent Kd; compound concentrations: 100 nM and 1000 nM (sheet 'Samples'), CATDS: 8.4422564435587905E-2; n = 1.
A further assay relates to MAPK14. To be noted: read-out: apparent Kd; compound concentrations:100 nM and 1000 nM (sheet 'Samples'); n = 1.
A further assay relates to AXL. To be noted: read-out: apparent Kd; compound concentrations: 100 nM and 1000 nM (sheet 'Samples'), CATDS: 0.14940898802630401; n = 1.
A further assay deals with CLK1. To be noted: read-out: apparent Kd; compound concentrations: 100 nM and 1000 nM (sheet 'Samples'), CATDS: 0.22469270721715301; n = 1.
The next assay concerns CLK2. To be noted: read-out: apparent Kd; compound concentrations: 100 nM and 1000 nM (sheet 'Samples'), CATDS: 0.32192475407013899; n = 1.
The subject of the next assay is CLK4. To be noted: read-out: apparent Kd; compound concentrations: 100 nM and 1000 nM (sheet 'Samples'), CATDS: 0.19159631348183601; n = 1.
The subject of the next assay is NTRK1. To be noted: read-out: apparent Kd; compound concentrations: 100 nM and 1000 nM (sheet 'Samples'), CATDS: 0.180805132487488; n = 1.

On to `CCn1c(-c2nonc2N)nc2cncc(C(=O)N3CCNCC3)c21.Cl` [SB-759335-B], for which the potency estimated from few doses with BUB1 is 543 nM; in the assay with CDC42BPA it was 1080 nM; in the assay with CDC42BPB, 1640 nM; in the assay on CDC42BPG, 2060 nM; in the assay on CDC7, 2080 nM; in the assay with LATS1, 1940 nM. For the same compound, the potency estimated from few doses with MELK is 1040 nM; in the assay on PIM1, 501 nM; in the assay with PKN1 it was 813 nM; in the assay on PKN2, 119 nM; in the assay on PRKCA, 1900 nM; in the assay with PRKCB, 1510 nM. The potency estimated from few doses with PRKCD was 1200 nM; with PRKCI, 2020 nM; in the assay with PRKG1, 135 nM; in the assay on PRKX, 750 nM; in the assay on ROCK2, 24.7 nM; in the assay with RPS6KA4 it was 723 nM. The potency estimated from few doses with RPS6KA5 is 142 nM; in the assay on RPS6KB1, 115 nM.

Consider `Cn1cc(-c2ccc3c(c2)CCN3C(=O)Cc2ccccc2Cl)c2c(N)ncnc21` [GSK2608885A], for which the potency estimated from few doses was 825 nM with AURKB (CATDS: 9.3884210166783694E-2); 685 nM in the assay on CAMK2B; 1790 nM with EIF2AK1; 478 nM in the assay with MAP2K5; 1920 nM in the assay on MAP3K4; 1110 nM with MAP4K2. For the same compound, the potency estimated from few doses in the assay with MAP4K3 was 1490 nM; in the assay on NEK2, 1460 nM; in the assay with PTK6, 781 nM; with RIPK3 it was 2280 nM; in the assay with STK3 it was 2130 nM; with STK4, 1370 nM. In the assay on YES1, the potency estimated from few doses was 1000 nM.

As to `Cl.Oc1cccc(-c2nc(-c3ccccc3)[nH]c2-c2ccncc2)c1` [SB-610251-B], the figures for the potency estimated from few doses in the assay with BUB1 and in the assay on MAPK14 were 2530 nM and 1570 nM, respectively.

Take `CC(C)S(=O)(=O)N1CCN(Cc2ccc3c(c2)nc(NC(=O)c2ccsc2)n3C[C@H](O)c2ccccc2)CC1` [GW635815X]: the potency estimated from few doses in the assay with AXL was 1630 nM; in the assay on CLK1, 606 nM; in the assay on CLK2 it was 328 nM; in the assay on CLK4 it was 843 nM; in the assay with NTRK1, 964 nM.

In the case of `Cn1ccc2ncnc(Oc3ccc(Nc4nc5ccccc5[nH]4)cc3)c21` [TPKI-72], the potency estimated from few doses in the assay with AURKB (CATDS: 1) was 617 nM.

Values taken from paper PMC11062922 (Nature Chemical Biology, 2023).
